Among the data in PubChem BioAssay are growth inhibition, inhibition and outcome values, retold here.

Unmarked numbers belong to inactive results. For some of these results: Entries with a potency or affinity are not part of this list. Active and inactive are the calls of the source. Unless noted, the rule behind the calls is not given here.

Test [1] can be described thus: antimalarial activity against Dd2 strain (AID 2302;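 active = growth inhibition above 50% at the single 2 µM test dose, taken to imply half-maximal potency below 2 µM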;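 note: 0% = DMSO untreated growth and 100% = chloroquine plus artemisinin killed control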). Particulars: P. falciparum Dd2 in RBCs, LDH growth readout, 72 h; at 2 µM; active compounds read high.
Test [2] can be described thus: HepG2 cytotoxicity, primary screen, cytotoxicity control for P. falciparum antimalarial project, cell-based, ATP luminescence (AID 2303;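 active = inhibition above 50%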;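 note: 0% = DMSO wells and 100% = digitonin-killed cells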). Particulars: HepG2 viability, 24-48 h, at 10 µM, active compounds read high.
Test [3] deals with L-lactate dehydrogenase (Plasmodium falciparum (isolate CDC / Honduras)) (UniProt Q27743). As to the kind of experiment: PfLDH activity inhibition – cell lysate, 3D7 strain, counter-screen for P. falciparum growth inhibition project (AID 2304).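 Note: 0% = vehicle and 100% = reference inhibitor.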 The note with it: P. falciparum 3D7 crude extract, LDH APAD/NBT absorbance; at 2 µM; active compounds read high.
Chain of L-lactate dehydrogenase (Plasmodium falciparum (isolate CDC / Honduras)) (Q27743 whole entry, looked up): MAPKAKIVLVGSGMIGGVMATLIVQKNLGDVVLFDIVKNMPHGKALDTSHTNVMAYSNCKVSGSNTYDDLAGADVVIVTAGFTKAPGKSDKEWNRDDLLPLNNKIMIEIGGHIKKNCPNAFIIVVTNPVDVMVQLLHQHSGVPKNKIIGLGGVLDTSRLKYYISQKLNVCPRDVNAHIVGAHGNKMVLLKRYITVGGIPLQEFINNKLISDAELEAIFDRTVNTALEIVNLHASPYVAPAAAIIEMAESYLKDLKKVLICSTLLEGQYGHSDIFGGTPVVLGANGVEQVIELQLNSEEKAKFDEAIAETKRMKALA
A short description of test [4]: inhibition of 3D7 malaria parasite growth – strain 3D7 (AID 2306).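 Note: 0% = DMSO wells and 100% = chloroquine plus artemisinin control wells.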 The note with it: P. falciparum 3D7 erythrocytic growth, LDH absorbance, 72 h; at 2 µM; active compounds read high.
In test [5] the target is Calcium-dependent protein kinase 1 (Plasmodium falciparum (isolate 3D7)) (UniProt P62344). As to the kind of experiment: PfCDPK1 kinase inhibitors, biochemical, TCAMS library (AID 1159585; cut-off not given, nearly all actives have IC50 up to about 0.98 µM;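 note: inhibitors leave more ATP so luminescence rises with inhibition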). Particulars: recombinant PfCDPK1, Kinase-Glo ATP depletion luminescence.
Chain of Calcium-dependent protein kinase 1 (Plasmodium falciparum (isolate 3D7)) (P62344 whole entry, looked up): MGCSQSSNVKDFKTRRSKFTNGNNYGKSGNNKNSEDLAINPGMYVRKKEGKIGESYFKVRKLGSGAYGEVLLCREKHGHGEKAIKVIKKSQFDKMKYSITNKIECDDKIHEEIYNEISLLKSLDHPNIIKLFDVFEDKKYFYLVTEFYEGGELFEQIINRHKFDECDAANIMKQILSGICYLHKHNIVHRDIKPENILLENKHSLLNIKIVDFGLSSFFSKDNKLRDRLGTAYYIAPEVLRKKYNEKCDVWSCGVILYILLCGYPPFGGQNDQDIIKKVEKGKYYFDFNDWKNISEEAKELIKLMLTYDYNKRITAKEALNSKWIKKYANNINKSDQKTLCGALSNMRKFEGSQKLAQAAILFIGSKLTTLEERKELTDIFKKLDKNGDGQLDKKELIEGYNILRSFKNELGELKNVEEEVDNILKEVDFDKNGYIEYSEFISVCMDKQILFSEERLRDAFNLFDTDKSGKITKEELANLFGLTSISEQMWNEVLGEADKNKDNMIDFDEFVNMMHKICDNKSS
For test [6], the target named is Plasmodium falciparum protein kinase 6 (PK6, PF3D7_1337100) (UniProt Q8IDW1). Briefly: PfPK6 kinase inhibitors, biochemical, TCAMS library (AID 1159586). Particulars: recombinant PfPK6, Kinase-Glo ATP depletion luminescence.
Chain of Plasmodium falciparum protein kinase 6 (PK6, PF3D7_1337100) (Q8IDW1 1-305): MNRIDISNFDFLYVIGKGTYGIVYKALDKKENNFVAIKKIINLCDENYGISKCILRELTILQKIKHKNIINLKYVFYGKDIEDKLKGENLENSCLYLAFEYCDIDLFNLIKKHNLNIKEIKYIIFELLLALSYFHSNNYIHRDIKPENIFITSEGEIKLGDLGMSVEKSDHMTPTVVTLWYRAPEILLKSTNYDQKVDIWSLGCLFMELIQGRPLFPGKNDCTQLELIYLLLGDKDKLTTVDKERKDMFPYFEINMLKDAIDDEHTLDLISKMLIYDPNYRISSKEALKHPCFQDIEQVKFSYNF
Test [7] deals with Protein kinase 7 (PK7), Plasmodium falciparum 3D7 (PF3D7_0213400) (UniProt Q7YTF7). As to the kind of experiment: inhibition of Plasmodium PK7 catalytic activity – biochemical, TCAMS antimalarial set, Kinase-Glo luminescence (AID 1159587). The note with it: recombinant PfPK7, Kinase-Glo ATP depletion luminescence.
Chain of Protein kinase 7 (PK7), Plasmodium falciparum 3D7 (PF3D7_0213400) (Q7YTF7 1-343): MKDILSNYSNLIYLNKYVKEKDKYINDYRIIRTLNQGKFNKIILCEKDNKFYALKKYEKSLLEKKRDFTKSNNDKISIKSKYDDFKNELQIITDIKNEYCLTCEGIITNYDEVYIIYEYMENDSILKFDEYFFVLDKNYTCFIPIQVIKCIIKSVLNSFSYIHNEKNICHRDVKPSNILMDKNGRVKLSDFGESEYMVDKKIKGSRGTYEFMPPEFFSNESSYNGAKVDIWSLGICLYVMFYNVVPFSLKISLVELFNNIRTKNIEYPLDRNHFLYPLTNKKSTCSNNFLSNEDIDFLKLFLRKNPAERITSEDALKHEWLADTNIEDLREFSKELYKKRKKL
For test [8], the target named is Calcium-dependent protein kinase 4 (Plasmodium falciparum (isolate 3D7)) (UniProt Q8IBS5). As to the kind of experiment: PfCDPK4 kinase inhibitors, biochemical, TCAMS library (AID 1159588; cut-off not given, nearly all actives have IC50 up to about 0.91 µM). Particulars: recombinant PfCDPK4, Kinase-Glo ATP depletion luminescence.
Chain of Calcium-dependent protein kinase 4 (Plasmodium falciparum (isolate 3D7)) (Q8IBS5 whole entry, looked up): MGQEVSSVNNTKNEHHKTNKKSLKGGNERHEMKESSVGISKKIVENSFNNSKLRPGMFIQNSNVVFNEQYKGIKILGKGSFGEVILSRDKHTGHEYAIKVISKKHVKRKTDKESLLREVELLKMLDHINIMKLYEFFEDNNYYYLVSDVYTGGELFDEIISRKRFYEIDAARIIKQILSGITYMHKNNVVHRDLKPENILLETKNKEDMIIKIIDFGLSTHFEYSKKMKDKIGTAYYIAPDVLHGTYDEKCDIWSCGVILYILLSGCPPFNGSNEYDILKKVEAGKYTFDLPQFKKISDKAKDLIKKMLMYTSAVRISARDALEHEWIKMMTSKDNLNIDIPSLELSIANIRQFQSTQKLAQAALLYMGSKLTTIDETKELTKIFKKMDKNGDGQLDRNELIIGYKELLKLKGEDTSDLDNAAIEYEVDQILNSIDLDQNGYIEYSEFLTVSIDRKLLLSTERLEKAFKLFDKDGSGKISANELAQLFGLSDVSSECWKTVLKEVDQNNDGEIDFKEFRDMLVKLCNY

Turning to `O=C(/C=C/c1ccc(Cl)c(Cl)c1)NCCCCCN1CCC(NC(=O)Nc2cccc(Cl)c2Cl)CC1`, the growth inhibition in test [1] is 35%; in test [4], 104% (active). Moreover, the inhibition in test [2] is 99% (active); in test [3], -5%. The outcome in test [5], in test [6], in test [7] and in test [8] was inactive.

In the case of `CN1CCN(CCCN(Cc2csc(-c3ccc(CNCc4ccccc4)cc3)n2)S(=O)(=O)c2ccccc2Cl)CC1`, the growth inhibition in test [1] is 81% (active); in test [4], 93% (active). The figures for the inhibition in test [2] and in test [3] were 13% and -5%, respectively. Moreover, the result in test [5], in test [6], in test [7] and in test [8] was inactive.

Turning to `CCCNCc1ccc(-c2ccc(CN(Cc3cnc(C)cn3)C(=O)c3nn(-c4ccccc4)nc3C)cc2)nc1`, the growth inhibition was 49% in test [1] and 99% (active) in test [4]. Further, the results for the inhibition in test [2] and in test [3] were 22% and 0%, respectively. The outcome in test [5], in test [6], in test [7] and in test [8] was inactive.

As for `COc1cc2c(cc1C(F)(F)F)N(C(=O)Nc1cccc(-c3ccc(CN(C)C)cc3)c1)CC2`, the growth inhibition in test [1] was 93% (active); in test [4], 101% (active). Also, the figures for the inhibition in test [2] and in test [3] were 95% (active) and 1%, respectively. The result in test [5], in test [6], in test [7] and in test [8] was inactive.

`CCc1cc(NCc2ccncc2)nc(Nc2ccc(F)cc2)n1`: the results for the growth inhibition in test [1] and in test [4] were 17% and 92% (active), respectively. Also, the inhibition in test [2] was 8%; in test [3], 0%. The result in test [5], in test [6], in test [7] and in test [8] was inactive.

In the case of `O=C(/C=C/c1ccc(Cl)c(Cl)c1)NCCCCCN1CCN(C(=O)Nc2ccc(OC(F)F)cc2)CC1`, the growth inhibition in test [1] is -2%; in test [4], 99% (active). The values for the inhibition in test [2] and in test [3] were 20% and 4%, respectively. Moreover, the outcome in test [5], in test [6], in test [7] and in test [8] was inactive.

`O=C(Nc1ccc2c(c1)OCO2)NC1CCN(c2ccnc(Nc3ccc(F)cc3)n2)C1` (stereo not given): the growth inhibition in test [1] is 89% (active); in test [4], 100% (active). Also, the inhibition was 5% in test [2] and 3% in test [3]. In addition, the outcome in test [5], in test [6], in test [7] and in test [8] was inactive.

As to `CC1(CCCCN2CCC(Oc3ccc(F)cc3F)CC2)C(=O)Nc2ccccc21` (stereo not given), the growth inhibition is 6% in test [1] and 99% (active) in test [4]. Besides, the inhibition is 6% in test [2] and -6% in test [3]. For the same compound, the outcome in test [5], in test [6], in test [7] and in test [8] was inactive.

Regarding `COc1c(C2CCN(CCCCNC(=O)c3ccc(-c4ccc(Cl)cc4)cn3)CC2)ccc2c1CCCC2`, the growth inhibition in test [1] is 14%; in test [4], 93% (active). Besides, the inhibition is 100% (active) in test [2] and -3% in test [3]. Besides, the outcome in test [5], in test [6], in test [7] and in test [8] was inactive.

Turning to `Cc1cccc(Nc2nccc(Nc3cccc(C(=O)NCCN4CCOCC4)c3)n2)c1`, the figures for the growth inhibition in test [1] and in test [4] were 11% and 91% (active), respectively. Besides, the inhibition in test [2] was 10%; in test [3], -2%. The outcome in test [5], in test [6], in test [7] and in test [8] was inactive.

In the case of `Oc1ccc2[nH]c(-c3cccc(F)c3)nc2c1CN1CCC(O)(c2ccccc2)CC1`, the figures for the growth inhibition in test [1] and in test [4] were 72% (active) and 97% (active), respectively. Besides, the inhibition in test [2] is 21%; in test [3], -1%. The result in test [5], in test [6], in test [7] and in test [8] was inactive.

As to `CCC[C@]1(C)CSc2ccccc2[C@@H](c2ccccc2)N1`, the growth inhibition was 2% in test [1] and 87% (active) in test [4]. Also, the inhibition in test [2] is 60% (active); in test [3], -3%. For the same compound, the outcome in test [5], in test [6], in test [7] and in test [8] was inactive.

As to `O=C(NCCCCN1CCC(c2ccc3c(c2OCCCO)CCCC3)CC1)c1ccc(-c2ccc(C(F)(F)F)cc2)cc1`, the growth inhibition in test [1] was 53% (active); in test [4] it was 83% (active). In addition, the inhibition is 98% (active) in test [2] and 1% in test [3]. Moreover, the outcome in test [5], in test [6], in test [7] and in test [8] was inactive.

For the compound `O=C(NCc1ccc(F)cc1)Nc1ccc(-c2cccc(-c3nc4ccc(C(F)(F)F)cc4[nH]3)c2)cc1`, the growth inhibition in test [1] is 92% (active); in test [4], 101% (active). In addition, the inhibition in test [2] is 41%; in test [3] it was 3%. For the same compound, the outcome in test [5], in test [6], in test [7] and in test [8] was inactive.

For `Cc1ccc(Oc2cnn(C)c(=O)c2Nc2cccc(C(=O)NCCc3ccccn3)c2)c(C)c1`, the growth inhibition in test [1] and in test [4] was 94% (active) throughout. In addition, the inhibition is 0% in test [2] and -4% in test [3]. For the same compound, the result in test [5], in test [6], in test [7] and in test [8] was inactive.

`COc1cc2nc(NCCN3CCOCC3)n3nc(-c4ccccc4)nc3c2cc1OC`: the growth inhibition in test [1] is 98% (active); in test [4] it was 96% (active). Also, the inhibition in test [2] is 15%; in test [3], -3%. In addition, the outcome in test [5], in test [6], in test [7] and in test [8] was inactive.

For the compound `COc1ccc(CNCc2cccc(-c3ccc(-c4nc5c(C)cccc5[nH]4)s3)c2)cc1`, the growth inhibition in test [1] is 65% (active); in test [4], 103% (active). Besides, the inhibition in test [2] was 24%; in test [3], 7%. For the same compound, the outcome in test [5], in test [6], in test [7] and in test [8] was inactive.

As to `O=C(NC(=Cc1cccc([N+](=O)[O-])c1)c1nc2ccccc2[nH]1)c1cccc(Br)c1`, the results for the growth inhibition in test [1] and in test [4] were 88% (active) and 85% (active), respectively. Further, the inhibition in test [2] was -1%; in test [3], 0%. Moreover, the result in test [5], in test [6], in test [7] and in test [8] was inactive.

For the compound `CNC(=O)Cc1ccc(C(=O)Nc2cccc(-c3csc(-c4nc5ccccc5[nH]4)c3)c2)cc1`, the growth inhibition in test [1] is 69% (active); in test [4], 95% (active). Also, the inhibition in test [2] is 36%; in test [3] it was 4%. For the same compound, the outcome in test [5], in test [6], in test [7] and in test [8] was inactive.

`Cc1ccc(NC(=O)c2ccc(CN3CCCN(CC4CCCCC4)CC3)cc2)cc1`: the growth inhibition in test [1] is 42%; in test [4] it was 93% (active). The inhibition was 41% in test [2] and -3% in test [3]. Besides, the result in test [5], in test [6], in test [7] and in test [8] was inactive.
